Laboratory results from PubChem BioAssay (NCI).
This is part of a sample that, as a whole, favours compounds with a hit. Of some 83,000 tested, about 20% had one in any assay.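 Compound tested at a single concentration for 48 hours in 96-well plates; a percent growth value below 10 was scored as active.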 Unmarked numbers belong to inactive results. Active and inactive are the calls of the source.

Tests used:
Assay in all cases: NCI-60 one-dose screen, 48 h (100 = growth as untreated, 0 = no growth, -100 = all killed)
Settings in all cases: 10 µM unless noted
[1] = system: NCI-H23 lung
[2] = system: NCI-H226 lung
[3] = system: NCI-H322M lung
[4] = system: HOP-62 NSCLC
[5] = system: NCI-H460 lung
[6] = system: HOP-92 NSCLC
[7] = system: NCI-H522 lung
[8] = system: A549/ATCC NSCLC
[9] = system: 786-0 renal
[10] = system: COLO 205 colon

| SMILES | growth [1] | growth [2] | growth [3] | growth [4] | growth [5] | growth [6] | growth [7] | growth [8] | growth [9] | growth [10] |
| --- | --- | --- | --- | --- | --- | --- | --- | --- | --- | --- |
| c1ccc2cc(C[n+]3ccn(CCCCCCCCCCn4cc[n+](Cc5ccc6ccccc6c5)c4)c3)ccc2c1 | 5.67% (active) | 39.5% | 34.5% | -4.86% (active) | 11% | -23.6% (active) | -72.3% (active) | 18.5% | 35.6% | -81.1% (active) |
| O=C1/C(=C/c2ccccc2Br)COc2ccc(O)cc21 | 92.5% | 100% | 93.8% | 88.9% | 95.3% | 104% | 31.3% | 86.4% | 73% | 100% |
| CC1OC(n2c3ccccc3c3c4c(c5c6ccccc6[nH]c5c32)C(=O)N(CCN2CCCC2)C4=O)CC(O)C1O (stereo not given) | 41% | 43.1% | 58.2% | 35.2% | -61.3% (active) | 86.6% | 24.5% | 15.3% | 18% | 24.8% |
| O=C1/C(=C\c2ccc3nccnc3c2)SC(=S)N1CCc1ccc(O)cc1 | 98.2% | 96% | 103% | 108% | 102% | -3.77% (active) | 65.9% | 101% | 60.6% | 119% |
| O=C1NC(=C(Cl)Cl)/C(=N\S(=O)(=O)NCc2ccccc2)N1 | 104% | 99.2% | 99.3% | 102% | 110% | 107% | 81.4% | 94.1% | 100% | 121% |
| C#COc1cccc(Nc2c(C#N)cnc3ncc(NC(=O)CCl)cc23)c1 | 59.6% [6.25 µM] | 57.2% [6.25 µM] | 53.1% [6.25 µM] | 32.8% [6.25 µM] | 11.8% [6.25 µM] | 54.5% [6.25 µM] | -69.4% [6.25 µM] (active) | 31.2% [6.25 µM] | -23.4% [6.25 µM] (active) | 17.5% [6.25 µM] |
| O=C1NC(=O)C(Cc2ccc(OCc3ccc(-c4ccc(Cl)cc4Cl)cc3)cc2)S1 (stereo not given) | 46.9% | 74.5% | 90.8% | 66.4% | 58.5% | 53.7% | 26.8% | 39.4% | 63.8% | 90.4% |
| O=C1Nc2ccccc2/C1=C/c1nc2ccccc2c(=O)[nH]1 | 75.8% | 94.5% | 101% | 76.3% | 95.1% | 94.1% | 94.1% | 100% | 104% | 117% |
| CC1=C2[C@@H](CC1)[C@]1(C)O[C@@](C(C)C)(C[C@H]1OC(=O)[C@H](C)O)[C@H]2OC(=O)/C=C/c1ccccc1 | 90.7% | 84.2% | 85.9% | 80.9% | 88.9% | 55.9% | 74% | 66.9% | 66.5% | 98.8% |
| COc1ccc(C/C(C)=C(\c2ccc(Cl)cc2)c2ccc(OCCN3CCCCC3)cc2)cc1 | 91.9% | 86.5% | 96.7% | 102% | 101% | 87.9% | 87.3% | 98.1% | 93.8% | 95.3% |
| CCOC(=O)c1c(C(=O)c2cn(C)c3ccc(Br)cc23)c(-c2cn(C)c3ccc(Br)cc23)n(NC(=O)OC(C)(C)C)c1C | 86.5% [100 µM] | 89.7% [100 µM] | 89.5% [100 µM] | 56.1% [100 µM] | 80.5% [100 µM] | 4.73% [100 µM] (active) | 89.6% [100 µM] | 74% [100 µM] | 32% [100 µM] | 98.5% [100 µM] |
| COc1cc(C2c3cc(OC(C)=O)c(OC)cc3CC3C(=O)OCC32)ccc1OC(C)=O (stereo not given) | 105% | 107% | 115% | 91.8% | 109% | 53.7% | 105% | 104% | 96.4% | 119% |
| CCN1C(=S)N(c2ccccc2)C2NC(=S)N(/N=C/C=C/c3ccccc3OC)C21 (stereo not given) | 32.7% | 58% | 45.6% | 36.9% | 3.12% (active) | 53.5% | -15.5% (active) | 11.4% | 29.4% | -2.82% (active) |
| CN(C)Cc1ccc(O)c(C(=O)O)c1 | 104% | 108% | 109% | 106% | 105% | 95.5% | 102% | 109% | 107% | 117% |
| O=C(Nc1cccc(Cl)c1)Nc1cccc(Cn2c(=O)[nH]c3ccc(Oc4ncccn4)cc3c2=O)c1 | 33.1% | 64.4% | 66.1% | 64.8% | 42.8% | 43.7% | 25.6% | 40.4% | 71.4% | 48.3% |
| Cc1c(-c2ccc(O)cc2)n(Cc2ccc(OCCN3CCCCCC3)cc2)c2ccc(O)cc12 | 77% | 89.7% | 92.3% | 80.6% | 89.3% | 59.3% | 75.5% | 72.5% | 75.7% | 106% |
| COc1ccc2cc1Oc1ccc(cc1)C[C@H]1c3c(cc4c(c3Oc3cc5c(cc3OC)CCN(C)[C@@H]5C2)OCO4)CCN1C | 75.9% | 87.4% | 56% | 115% | 59.4% | 52.6% | -18.8% (active) | 47.2% | 53.5% | 109% |
| O=C(NCc1ccc(Cl)cc1Cl)C1CCC(=O)N1c1cccs1 (stereo not given) | 91% | 103% | 104% | 92.9% | 104% | 103% | 76.8% | 86.3% | 94% | 96.8% |
| COc1cc2c(c(OC)c1OC)CCC(c1cccc(NC(=O)c3ccc(Br)cc3)c1)O2 (stereo not given) | 80.1% | 72.4% | 75.1% | 87.2% | 93.5% | 58.5% | 74.6% | 67.4% | 97.1% | 85.8% |
| CCOC(=O)C(=O)C(C(=O)OCC)c1ccccc1 (stereo not given) | 107% | 107% | 110% | 107% | 110% | 107% | 101% | 122% | 93.3% | 118% |
| Cc1cc(C(=O)O)c(C)n1-c1cccc(C(=O)O)c1 | 78.7% | 100% | 94% | 96.7% | 35.1% | 90.5% | 46% | 71.4% | 106% | 92.5% |
| Nc1nc(-c2ccc(Cl)cc2)nc2c1sc(=S)n2-c1ccccc1 | 48.8% | 49.4% | 45.7% | 28.9% | 9.12% (active) | -19.3% (active) | 56.4% | 23.9% | -52.9% (active) | 64.4% |
| Cc1ccc(-c2nc(N3CCCNCC3)c3oc(-c4ccc(C)cc4)nc3n2)cc1 | 91.1% | 101% | 16.5% | 71.8% | -37.5% (active) | 60.9% | 65% | -62.3% (active) | -96.2% (active) | -71.6% (active) |
| C1CN(SSN2CCOCC2)CCO1 | 3.63% [100 µM] (active) | 26.5% [100 µM] | 59.3% [100 µM] | 91.9% [100 µM] | 10.8% [100 µM] | -0.94% [100 µM] (active) | -53.1% [100 µM] (active) | 35.7% [100 µM] | -93% [100 µM] (active) | -70% [100 µM] (active) |
| COC(=O)c1c2c(c(C)[n+]([O-])c1C)C(=O)C(NCc1cccc(OC)c1)=CC2=O | 25.4% | 83.2% | 22.6% | 53.2% | 14.6% | 54.5% | 10.8% | 12.9% | 54.3% | -63.4% (active) |
| N#CSCC1CC(O)(c2ccccc2)CC(c2ccc(F)cc2)O1 (stereo not given) | 20.5% | -7.79% (active) | 50.9% | -36.8% (active) | -28.9% (active) | 29.6% | -57% (active) | 27.8% | 0.242% (active) | 16.6% |
